# Screening results (PubChem BioAssay)
# D1 PAM: Potentiators of Human D1 Dopamine Receptor: qHTS | HEK293 TREx D1 cells, calcium flux, dopamine EC20 potentiation | 0.036% of 360,000 active | D(1A) dopamine receptor (Homo sapiens), P21728 | potentiation, % at 10 µM; in the data active = potentiation above about 30%; also: 0% is about no effect
# TRHR agonist: qHTS for Small Molecule Agonists and Allosteric Enhancers of Human TRH Receptor: Primary Screen for Agonists; TRHR cells, calcium flux fluo-8, FDSS agonist mode; activation, % at 2 µM; 0.18% of 360,000 active; also: 0% is about no effect
# Target sequence (P34981 whole entry, looked up): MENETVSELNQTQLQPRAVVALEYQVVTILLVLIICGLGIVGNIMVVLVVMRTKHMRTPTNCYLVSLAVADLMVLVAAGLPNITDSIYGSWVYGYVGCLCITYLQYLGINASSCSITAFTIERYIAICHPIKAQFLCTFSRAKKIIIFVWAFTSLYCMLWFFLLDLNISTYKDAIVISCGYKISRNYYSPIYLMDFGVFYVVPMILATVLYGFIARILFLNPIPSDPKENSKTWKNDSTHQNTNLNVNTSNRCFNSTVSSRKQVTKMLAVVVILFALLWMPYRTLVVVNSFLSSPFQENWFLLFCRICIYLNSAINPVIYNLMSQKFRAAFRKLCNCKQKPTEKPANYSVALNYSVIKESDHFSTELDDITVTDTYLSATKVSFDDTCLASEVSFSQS
#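 Read-out: compound-evoked intracellular calcium rise in TRHR cells, fluo-8 dye, kinetic FDSS fluorescence at 1 s/cycle following a 10-cycle baseline. Cells cultured overnight before dye loading (30 min–1.5 h, RT).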
# TRHR PAM: qHTS for Small Molecule Agonists and Allosteric Enhancers of Human TRH Receptor: Primary Screen for Enhancers; Thyrotropin-releasing hormone receptor (Homo sapiens), P34981; TRHR cells, fluo-8 calcium fluorescence, EC20 TRH enhancement; enhancement, % at 2 µM; 0.66% of 360,000 active; AID 493056, 2011; in the data active = enhancement above about 30%; also: 0% is about no effect
#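 TRHR-expressing cells loaded with fluo-8 calcium dye were read kinetically (ex 480/em 530) during compound addition, then stimulated with an EC20 of TRH (10 nM final). Enhancement of the Gq-mediated intracellular calcium response was scored.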
# D1 agonist: Allosteric Agonists of the Human D1 Dopamine Receptor: qHTS. D(1A) dopamine receptor (Homo sapiens), P21728. HEK293 T-REx D1 cells, calcium flux, agonist mode. activation, % at 2 µM. 1% of 360,000 active. AID 504660, 2011; also: 0% is about no effect
#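 Tetracycline-induced HEK293 TREx D1 cells, force-coupled to calcium signalling, were dye-loaded with a no-wash calcium kit. Compound was pin-added after a 10 s baseline. Fluorescence was read kinetically at 1 cycle/s for 180 s, with calcium rises flagged as agonism.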
# D1 antagonist: Antagonist of Human D 1 Dopamine Receptor: qHTS. activity change, negative = inhibition, % at 10 µM. 3.2% of 360,000 active. HEK293 TREx D1 cells, calcium flux, dopamine EC80; hits give low values; in the data active = activity change below about -30%; also: % is scaled to controls: 0 for no effect and ±100 for the full control effect
#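 Calcium flux readout: force-coupled, inducible Hek293 Trex D1 line, cells induced overnight at 30 C with tetracycline, dye-loaded 30–90 min at RT. Antagonism scored against EC80 dopamine challenge given 180 s after compound.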
# * = called active by the depositor; / = no result shown; ! = repeats disagree. Sampled rows, rich in hits. Any-hit rate of the full collection: about 4.7%. Rule as the data show it, unless noted: active = activation above about 30%; inactive = the rest.
SMILES,D1 PAM,TRHR agonist,TRHR PAM,D1 agonist,D1 antagonist
OCC(O)CN1CCCC1 (stereo not given),0,0,1,3,-32*
O=C(NCC(c1ccccc1)c1ccccc1)c1nn(-c2ccccc2F)nc1CO,4,0,-1,7,3
O=S(=O)(c1cccc(-c2cn3ccccc3n2)c1)N1CCCCC1,-8,0,-2,3,-47*
COc1ccccc1N(CC(=O)NCCSCc1ccccc1)S(C)(=O)=O,-3,-1,0,1,-16
CCCCNC(=O)c1cc2c(=O)n3cccc(C)c3nc2n1C,-8,0,-1,1,9
O=C(COC(=O)c1ccc2c(c1[N+](=O)[O-])C(=O)c1ccccc1C2=O)NC1CC1,-3,0,0,0,-5
CCOc1ccc(CN2CCN(CC(O)Cn3c4ccccc4c4ccccc43)CC2)cc1 (stereo not given),-2,1,0,16,-6
CCOC(=O)Cc1csc(NC(=S)NC(=O)c2ccccc2Br)n1,-4,13,5,61*,-27
Brc1ccc(C2=CC(c3cccs3)n3ncnc3N2)cc1 (stereo not given),1,66*,3,60*,8
Cc1ccc2cccc(NC(=O)c3ccc(-c4cccc(Cl)c4Cl)o3)c2n1,-2,3,3,-1,3
NS(=O)(=O)c1ccc(CCNC(=O)C2CCN(S(=O)(=O)c3c(Cl)cccc3Cl)CC2)cc1,-5,0,36*,1,-2
CCN(CC(=O)NC1CCS(=O)(=O)C1)C(C)C(=O)Nc1ccc(F)cc1 (stereo not given),11,0,0,-2,11
N#C/C(=C\c1coc2ccccc2c1=O)C(N)=S,6,-1,1,3,11
CCCNC(=O)c1nnsc1S(=O)(=O)c1ccc(Cl)cc1,-7,12,-11,0,-39*
CC(C)[C@H](NS(=O)(=O)c1ccc2c(c1)OCCO2)C(=O)OCC(=O)Nc1cccc(Cl)c1Cl,-5,0,13,4,-31*
COc1ccccc1-c1cc2nc(C)c(CCC(=O)NCCc3ccc(SC)cc3)c(C)n2n1,-6,-1,-11,8,-47*
Cc1cccc(-c2ccc3ncnc(NCc4cc(C)cs4)c3c2)c1,0,1,-3,1,16
Cc1cccc(NC(=O)CCCc2ccccc2)c1,-5,0,-3,3,-58*
CCC1(c2ccc(F)cc2)NC(=O)N(CC(=O)N2c3ccccc3CC2C)C1=O (stereo not given),5,6,0,85*,4
CCOC(=O)c1sc(NC(=O)CCN2C(=O)c3cccc([N+](=O)[O-])c3C2=O)c(C(=O)OCC)c1C,2,0,-4,2,-33*
COc1ccc(C2C=C(c3ccc(Cl)c(Cl)c3)Nc3ncnn32)cc1 (stereo not given),-3,8,4,48*,5
CC(C)N(C(=O)CSc1ccc(S(=O)(=O)N2CCCCC2)cn1)c1ccccc1,-5,-1,-4,2,-37*
Cc1c(C(=O)Nc2nnc(C(F)(F)F)s2)oc2ccccc12,0,-1,6,10,-38*
CCCOc1cc(NCc2ccccc2)c2ncn(C(C)C)c2c1,15,0,6,33*,43
COc1cc(Nc2nc3ccccc3c3nnc(C)n23)cc(OC)c1,-1,0,-3,3,-9
SMILES,D1 PAM,TRHR agonist,TRHR PAM,D1 agonist,D1 antagonist
CCN(CC)S(=O)(=O)c1ccc(S(=O)(=O)NCc2cccs2)cc1,-4,0,-11,8,-11
COCc1cc(CN2CCCC(C(=O)Nc3ccc(-c4ccco4)cc3)C2)ccc1OC (stereo not given),4,1,22,2,-30*
O=S(=O)(Cc1cc(Oc2ccccc2)nc(-c2ccccc2)n1)c1ccccc1,-5,0,2,0,-33*
Cc1nonc1OCCN1CCN(c2ccc([N+](=O)[O-])cc2)CC1,-7,0,0,10,-40*
COc1cc(C)c(Cl)c(C)c1S(=O)(=O)NC1CC(C)(C)NC(C)(C)C1,-4,1,39*,8,-5
Cc1cc2c(s1)c1cnn(Cc3cc(F)cc(F)c3)c(=O)c1n2C,-6,0,2,2,-23
COC(=O)c1ccc(N2CCN(S(=O)(=O)c3ccc(Br)cc3)CC2)c([N+](=O)[O-])c1,-2,0,2,7,-33*
COc1ccccc1C1CC(c2ccc(NS(C)(=O)=O)cc2)=NN1S(=O)(=O)c1ccccc1 (stereo not given),0,0,3,5,4
COc1cc(SC)ccc1C(=O)Nc1cccc(S(=O)(=O)NC2=NCCCCC2)c1,-6,0,-13,11,-38*
Cc1cccc(Nc2c3c(nc4ncnn24)CCC3)c1,-2,-3,4,1,-30*
C/C=C/c1ccc(OCCN2CCc3ccccc3C2)c(OC)c1,-14,-1,-2,-1,-24
Cc1ccc(C)c(NC(=O)c2nnn(Cc3ccc(F)cc3Cl)c2N)c1,-3,9,0,79*,-32*
O=C(CNC(=O)c1ccc(Cl)cc1)OC(C(=O)Nc1cc(C(F)(F)F)ccc1Cl)c1ccccc1 (stereo not given),5,1,-4,2,25
Nc1nc(COc2ccc(F)cc2Cl)nc(N2CCCCC2)n1,-5,-1,-4,1,-31*
O=C(O)C1CCN(C(=O)c2csc(-c3ccc4c(c3)CCO4)n2)CC1,1,-1,-2,3,-34*
Oc1ccc(CCNc2ncnc3ccc(Cl)cc23)cc1,-9,0,-5,7,-40*
Cc1ccnc(NC(=O)C2CCN(S(=O)(=O)c3ccc(Cl)c(C(F)(F)F)c3)CC2)c1,-4,0,-12,1,0
Nc1nc(Cl)cc(NCCc2ccc(O)cc2)n1,-7,0,-7,16,-9
Cc1cc(S(=O)(=O)Nc2cc3c(cc2N2CCOCC2)n(C)c(=O)c(=O)n3C)ccc1F,-4,0,6,2,-4
CCCCSCCCNC(=O)CN1C(=O)COc2ccc(S(=O)(=O)N3CCCC3)cc21,-3,1,-3,6,-4
CCc1c(C)sc2c1CCN(C(=O)Nc1cc(OC)c(OC)c(OC)c1)C2c1ccccc1 (stereo not given),7,0,0,2,-40*
